Most compounds without a hit are left out; they make up all but 3.1% or so of the library.
Anthrax LF inh2: blocks Bacillus anthracis lethal factor protease. P15917. multiplex microsphere protease cleavage assay, LF. inhibition, % at 10 µM. 360,000 compounds, 0.12% hits. AID 588501
PriA SSB inh: K. pneumoniae PriA-SSBct interaction inhibition; AlphaScreen SSBct-PriA binding, biotinylated peptide; inhibition, % at 33 µM; 430,000 compounds, 0.6% hits; AID 1272365; in the data active means inhibition mostly above about 37%, no sharp cut-off; inactive means mostly below about 20%
BoNT-F LC inh: BoNT F light chain protease inhibition; Multiplex microsphere protease cleavage assay, flow cytometry; inhibition, % at 10 µM; 360,000 compounds, 0.22% hits; AID 588497; in the data active means inhibition above about 35%, passing the limit was not always enough; inconclusive means no clear call, values can overlap the other calls
BoNT A protease: BoNT A light chain protease inhibition; 360,000 compounds, 0.17% hits; multiplex microsphere protease substrate cleavage, flow cytometry; inhibition, % at 10 µM
Bead autofluor: compound fluorescence in toxin protease inhibitor counterscreen | compound autofluorescence counterscreen, microsphere flow cytometry; hits give high values | fluorescence intensity (concentration not given with the values) | 360,000 compounds, 3.1% hits; in the data active means fluorescence intensity above about 16000; inconclusive means no clear call, values can overlap the other calls
Hits are given with their value. Unless noted, no stated cut-off is given here; in the data, active means inhibition above about 30%; inconclusive means no clear call, values can overlap the other calls; inactive means below that.

Screening CC1(C)Cc2c(C#N)c(N)sc(=S)c2CO1 returned Anthrax LF inh2 inactive, PriA SSB inh inactive, BoNT-F LC inh inactive, BoNT A protease inactive and Bead autofluor inactive.
Screening Cc1cc(=O)[nH]c2c(C)c(N)ccc12 returned Anthrax LF inh2 inactive, PriA SSB inh inactive, BoNT-F LC inh inactive, BoNT A protease inactive and Bead autofluor 23024.
Screening O=C(Nc1nccs1)C(=O)NC1CCCCC1 returned PriA SSB inh inactive.
For CCCCN1CC(C(=O)NCc2ccc(C)cc2)CC1=O (configuration not stated) the results were Anthrax LF inh2 inactive, BoNT-F LC inh inactive, BoNT A protease inactive and Bead autofluor 18906.
Screening O=C(c1cccc(Cl)c1Cl)N1CCN(c2ccccn2)CC1 returned Anthrax LF inh2 inactive, PriA SSB inh inactive, BoNT-F LC inh inactive, BoNT A protease inconclusive and Bead autofluor 16331.
O=C(Nc1ccc(S(=O)(=O)Nc2nccc(C3Cc4ccccc4C(=O)O3)n2)cc1)c1ccccc1 (configuration not stated) was read as Anthrax LF inh2 inactive, PriA SSB inh inactive, BoNT-F LC inh inactive, BoNT A protease inactive and Bead autofluor 23166.
`CNc1ccc(Br)cc(C(=O)/C=C/c2cc(OC)ccc2OC)c1=O` gave Anthrax LF inh2 inactive, PriA SSB inh inactive, BoNT-F LC inh inactive, BoNT A protease inactive and Bead autofluor 17230.
`Cc1c(CCC(=O)O)c(=O)oc2cc(OCc3cccc(Cl)c3)ccc12` gave Anthrax LF inh2 inactive, PriA SSB inh inactive, BoNT-F LC inh 40, BoNT A protease inactive and Bead autofluor inactive.
Screening Cn1ccnc1SCC(=O)Nc1cccc(O)c1 returned Anthrax LF inh2 inactive, PriA SSB inh inactive, BoNT-F LC inh inactive, BoNT A protease inactive and Bead autofluor 17009.
`CC(=O)Nc1ccc(C(=O)/C=C/c2ccco2)cc1` gave Anthrax LF inh2 inactive, PriA SSB inh inactive, BoNT-F LC inh inactive, BoNT A protease inactive and Bead autofluor inactive.
For Cc1cc(=O)[nH]c2cc(O)ccc12 the results were Anthrax LF inh2 inactive, PriA SSB inh inactive, BoNT-F LC inh inactive, BoNT A protease inactive and Bead autofluor inactive.
Screening CCc1ccccc1NC(=O)NCCNc1cc(-n2cccn2)nc(C)n1 returned PriA SSB inh inactive.
Screening O=C(CSc1nnc2scc(-c3ccccc3)n12)NCc1ccco1 returned Anthrax LF inh2 inactive, PriA SSB inh inactive, BoNT-F LC inh inactive, BoNT A protease inactive and Bead autofluor inactive.
Screening COc1ccc(C2=NN(C(=O)c3cccc([N+](=O)[O-])c3)C(c3cccc([N+](=O)[O-])c3)C2)cc1 (configuration not stated) returned Anthrax LF inh2 inactive, PriA SSB inh inactive, BoNT-F LC inh inactive, BoNT A protease inactive and Bead autofluor 19134.
CCOC(=O)C(NC(=O)CC(C)C)(Nc1cc(C)on1)C(F)(F)F (configuration not stated) was read as Anthrax LF inh2 inactive, PriA SSB inh inactive, BoNT-F LC inh inactive, BoNT A protease inactive and Bead autofluor 22923.
For Cc1cc(C)cc(OCCNS(=O)(=O)c2cc([N+](=O)[O-])ccc2Cl)c1 the results were PriA SSB inh 36.
For O=C(Cc1cccs1)N1CCC(c2nc3c(nnn3Cc3ccccc3)c(=O)[nH]2)CC1 the results were Anthrax LF inh2 inactive, PriA SSB inh inactive, BoNT-F LC inh inactive, BoNT A protease inactive and Bead autofluor 20008.
For O=C(NCc1cccnc1)c1ccc(Cl)c(Cl)c1 the results were Anthrax LF inh2 inactive, PriA SSB inh inactive, BoNT-F LC inh inactive, BoNT A protease inactive and Bead autofluor inactive.
Screening Cc1cc(Cl)ccc1OC(C)C(=O)NNC(=O)c1cccc([N+](=O)[O-])c1 (configuration not stated) returned PriA SSB inh inactive.
Screening Cc1nc2ccc3nc(NC(=O)c4cc(C)n(C)n4)sc3c2s1 returned PriA SSB inh inactive.
`CCc1nnc2ccc(N3CCN(S(=O)(=O)c4cccc(F)c4)CC3)nn12` gave PriA SSB inh inactive.
CCCN(CCC)C(=O)CSc1nc2ccsc2c(=O)n1NC(=O)c1ccccc1 was read as Anthrax LF inh2 inactive, PriA SSB inh inactive, BoNT-F LC inh inconclusive, BoNT A protease inactive and Bead autofluor inconclusive.
Screening Cc1ccc(-c2nnc(SCC(=O)NC3CCCC3)n2N)cc1 returned Anthrax LF inh2 inactive, PriA SSB inh inactive, BoNT-F LC inh inactive, BoNT A protease inactive and Bead autofluor inactive.
`O=C(Nc1ccccc1N1CCCCC1)c1cccs1` gave Anthrax LF inh2 inactive, PriA SSB inh inactive, BoNT-F LC inh inactive, BoNT A protease inactive and Bead autofluor 24609.
Screening COc1ccc(C(=O)COC(=O)CSCc2c(C)noc2C)cc1OC returned Anthrax LF inh2 inactive, PriA SSB inh inactive, BoNT-F LC inh inactive, BoNT A protease inactive and Bead autofluor 22438.
For CC(C)CCNC(=O)CCCCn1c(=O)c2ccccc2n(CC(=O)Nc2cccc(Cl)c2)c1=O the results were PriA SSB inh inactive.
Screening O=C(CN(C(=O)Cn1nnc(-c2ccc(F)cc2)n1)c1ccc(F)c(Cl)c1)NCC1CCCO1 (configuration not stated) returned Anthrax LF inh2 inactive, PriA SSB inh inactive, BoNT-F LC inh inactive, BoNT A protease inactive and Bead autofluor inactive.
Screening COc1ccc(NC(=O)Cn2c(=O)n(C3CC3)c(=O)c3nscc32)cc1Cl returned PriA SSB inh inactive.
Screening Cc1[nH]c(=O)[nH]c(=O)c1NC(=O)c1cccs1 returned Anthrax LF inh2 inactive, PriA SSB inh inactive, BoNT-F LC inh inactive, BoNT A protease inactive and Bead autofluor 21903.
For CCC(C)c1ccc2oc(-c3ccc(NC(=O)c4ncn[nH]4)cc3)nc2c1 (configuration not stated) the results were Anthrax LF inh2 inactive, PriA SSB inh inactive, BoNT-F LC inh inactive, BoNT A protease inactive and Bead autofluor 20099.
For CN1CCN(S(=O)(=O)c2ccc(NC(=O)c3csc4ccccc34)cc2)CC1 the results were Anthrax LF inh2 inactive, PriA SSB inh inactive, BoNT-F LC inh inactive, BoNT A protease inconclusive and Bead autofluor 16528.
`CCn1c(COc2ccccc2)nnc1SCC(=O)Nc1cc(C)ccc1OC` gave Anthrax LF inh2 inactive, PriA SSB inh inactive, BoNT-F LC inh inactive, BoNT A protease inactive and Bead autofluor inactive.
Cc1cccc2[nH]c3c(N4CCN(C(=O)c5ccco5)CC4)ncnc3c12 was read as Anthrax LF inh2 inactive, PriA SSB inh inactive, BoNT-F LC inh inactive, BoNT A protease inactive and Bead autofluor 24618.
CCN1/C(=C/c2ccc3cc(C)ccc3[n+]2CC)Sc2ccc3sccc3c21 was read as Anthrax LF inh2 inactive, PriA SSB inh inactive, BoNT-F LC inh inactive, BoNT A protease 49 and Bead autofluor inactive.
For CCc1sc(C(=O)N2CCN(S(C)(=O)=O)CC2)cc1Br the results were Anthrax LF inh2 inactive, PriA SSB inh inactive, BoNT-F LC inh inactive, BoNT A protease inactive and Bead autofluor 23583.
Screening CCN(CC)S(=O)(=O)c1cccc(-c2nnc(SCC(=O)NC3CCCC3)n2N)c1 returned Anthrax LF inh2 inactive, PriA SSB inh inactive, BoNT-F LC inh inactive, BoNT A protease inactive and Bead autofluor 20557.
Screening O=C(CSc1nc2ccccc2n2cnnc12)NCc1ccc(Cl)cc1 returned PriA SSB inh inactive.
N#Cc1nc(COc2ccc(Br)cc2)oc1N1CCCC1 was read as Anthrax LF inh2 inactive, PriA SSB inh 51, BoNT-F LC inh inactive, BoNT A protease inactive and Bead autofluor inactive.
Screening O=C(NCCc1ccccc1)c1ccc(-n2cnnn2)cc1 returned Anthrax LF inh2 inactive, PriA SSB inh inactive, BoNT-F LC inh inactive, BoNT A protease inconclusive and Bead autofluor 16633.

Compound activity as filed in PubChem.
